These results are taken from PubChem BioAssay (Tox21).

The target of assay [1] is Peroxisome proliferator-activated receptor delta (Homo sapiens) (UniProt Q03181). The assay can be described thus: qHTS assay to identify small molecule agonists of the peroxisome proliferator-activated receptor delta (PPARd) signaling pathway (AID 743212; calls by dose curve). The method, boiled down:
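A PPARd-bla HEK293H line with beta-lactamase under an Upstream Activator Sequence is treated with compounds at 37 C. Substrate loading for 2 h at room temperature precedes the fluorescence measurement.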

Assay [2] is described as follows: qHTS assay to identify small molecule antagonists of the peroxisome proliferator-activated receptor delta (PPARd) signaling pathway - cell viability counter screen (AID 743213). Also: nearly all actives have a fitted effect of over 50% in size. Also: potency is read from the fitted curve at half-maximal effect. An outline of the steps:
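HEK293H PPARd UAS-bla cells, 5 h pre-incubation, compound + L165041 300 nM final, 17 h 37 C; B/G FRET substrate 2 h RT; then CellTiter-Glo 30 min RT, luminescence.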

Assay [3] concerns the target Peroxisome proliferator-activated receptor delta (Homo sapiens) (UniProt Q03181). The assay can be described thus: qHTS assay to identify small molecule antagonists of the peroxisome proliferator-activated receptor delta (PPARd) signaling pathway (AID 743215; active = well fitted inhibition curve with a large enough effect in the signal ratio in the repeat runs, not every such curve was filed as active; the % refers to the signal ratio;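 also: cells stimulated with agonist L165041 at 300 nM final during compound exposure; series mostly up to about 62 µM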). An outline of the steps: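 HEK293H UAS-bla, PPARd; agonist L165041 300 nM final with cpd in DMSO; 37 C 17 h; FRET substrate, RT 2 h; fluorescence intensity.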

The target in assay [4] is Bile acid receptor (Homo sapiens) (UniProt Q96RI1). The assay can be described thus: qHTS assay to identify small molecule antagonists of the farnesoid-X-receptor (FXR) signaling pathway (AID 743217; active = well fitted inhibition curve with a large enough effect in the signal ratio in the repeat runs, not every such curve was filed as active; the % refers to the signal ratio; also: potency is read from the fitted curve at half-maximal effect). The method, boiled down:
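GeneBLAzer FXR-UAS-bla HEK 293T, CDCA-stimulated (50 uM final). Compound treatment 16 h, 37 °C. Detection: beta-lactamase cleavage of B/G FRET substrate, fluorescence.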

The nature of assay [5]: qHTS assay to identify small molecule agonists of the farnesoid-X-receptor (FXR) signaling pathway - cell viability counter screen (AID 743218). Also: nearly all actives have a fitted effect of over 45% in size. Also: potency is read from the fitted curve at half-maximal effect. The method, boiled down: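 Parallel cytotoxicity test: compound-treated (16 h, 37 C) HEK 293T FXR-bla reporter cells were lysed with CellTiter-Glo and luminescence recorded.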
Assay [6] concerns the target Bile acid receptor (Homo sapiens) (UniProt Q96RI1). The assay can be described thus: qHTS assay to identify small molecule agonists of the farnesoid-X-receptor (FXR) signaling pathway (AID 743220; active = well fitted activation curve with a large enough effect in the signal ratio in the repeat runs, not every such curve was filed as active; the % refers to the signal ratio). An outline of the steps:
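Beta-lactamase reporter under UAS control in GeneBLAzer FXR HEK 293T cells (5000/well) measured with LiveBLAzer FRET substrate after 2 h at room temperature. Compound exposure lasted 16 h at 37C.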

Assay [7] in a line: qHTS assay to identify small molecule antagonists of the farnesoid-X-receptor (FXR) signaling pathway - cell viability counter screen (AID 743221; active = well fitted cell-killing curve with a large enough effect in the repeat runs, not every such curve was filed as active; also: nearly all actives have a fitted effect of over 50% in size; also: potency is read from the fitted curve at half-maximal effect). The method, boiled down:
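GeneBLAzer FXR-UAS-bla HEK 293T cells, compound plus chenodeoxycholic acid (50 uM final), 16 h at 37 C. CellTiter-Glo added to the same wells after the beta-lactamase read; luminescence read after 30 min at room temperature as viability.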

Assay [8] is described as follows: qHTS assay to identify small molecule agonists of the vitamin D receptor (VDR) signaling pathway - cell viability counter screen (AID 743224). Also: nearly all actives have a fitted effect of over 50% in size. Also: potency is read from the fitted curve at half-maximal effect. The method, boiled down: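 Plated VDR-bla cells (4 h, 37C) received compound, incubated 16 h, then LiveBLAzer substrate 2 h RT; CellTiter-Glo added afterwards, luminescence read at 30 min.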
Assay [9] is described as follows: qHTS assay to identify small molecule agonists of the endoplasmic reticulum stress response signaling pathway (AID 1159516; active = well fitted activation curve with a large enough effect in the signal ratio in the repeat runs, not every such curve was filed as active; the % refers to the signal ratio). An outline of the steps: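 An ESRE-bla HeLa cell assay: compounds were pin-transferred from DMSO onto overnight-plated cells and left 5 hr at 37 C. Substrate was then loaded for 2 hr at room temperature before reading fluorescence at 460 nm and 530 nm.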

The nature of assay [10]: qHTS assay to identify small molecule agonists of the endoplasmic reticulum stress response signaling pathway - cell viability counter screen (AID 1159517; calls by dose curve; also: nearly all actives have a fitted effect of over 50% in size; also: potency is read from the fitted curve at half-maximal effect). An outline of the steps:
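CellTiter-Glo was added to wells already read for beta-lactamase FRET, and luminescence was recorded 30 min later. Cells: ESRE-bla HeLa, 1,500 per well, compound exposure 5 hr at 37 C.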

Assay [11] is described as follows: qHTS assay to identify small molecule antagonists of the retinoid-related orphan receptor gamma (ROR-gamma) signaling pathway - cell viability counter screen (AID 1159520). Also: nearly all actives have a fitted effect of over 50% in size. Also: potency is read from the fitted curve at half-maximal effect. An outline of the steps:
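Tet-on ROR gamma CHO cells (1,000/well) were plated 4 hr, given compounds in DMSO for 2 hr at 37 C, then induced with 1 uM final doxycycline for 16 hr. Viability was read as ATP by CellTiter-Glo luminescence after 30 min.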

The target of assay [12] is Nuclear receptor ROR-gamma (Homo sapiens) (UniProt P51449). The assay can be described thus: qHTS assay to identify small molecule antagonists of the retinoid-related orphan receptor gamma (ROR-gamma) signaling pathway (AID 1159521; also: nearly all actives have a fitted effect of over 50% in size; also: potency is read from the fitted curve at half-maximal effect). An outline of the steps:
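Tet-on ROR-gamma CHO cells with ROR response element-luciferase reporter; compounds added 2 hr before 1 uM doxycycline induction, then 16 hr at 37 C. Antagonism scored as decreased ONE-Glo luminescence.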

A short description of assay [13]: qHTS assay to identify small molecule agonists of the AP-1 signaling pathway - cell viability counter screen (AID 1159525; calls by dose curve; also: nearly all actives have a fitted effect of over 55% in size; also: potency is read from the fitted curve at half-maximal effect). An outline of the steps: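 ME-180 AP-1-bla, 2500 cells/well, Opti-MEM + 0.5% dialyzed FBS; overnight 37 °C; cpd 15-pt titration, 5 h 37 °C; CellTiter-Glo 30 min RT; luminescence read; normalised to TOAB and DMSO controls.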
The nature of assay [14]: qHTS assay to identify small molecule agonists of the AP-1 signaling pathway (AID 1159526; calls by dose curve).
Assay [15] can be described thus: qHTS assay to identify small molecule agonists of the RXR signaling pathway - cell viability counter screen (AID 1159529). Also: nearly all actives have a fitted effect of over 50% in size. Also: potency is read from the fitted curve at half-maximal effect. An outline of the steps: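 RXR-alpha-UAS-bla HEK 293T cells in medium with 2% charcoal-stripped FBS were pre-incubated 5 hr, then compound-treated 16 hr at 37 C. Viability was read by CellTiter-Glo luminescence in the same wells as the beta-lactamase assay, with tetraoctyl ammonium bromide as positive control.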

For assay [16], the target named is Vitamin D3 receptor (Homo sapiens) (UniProt P11473). The assay can be described thus: qHTS assay to identify small molecule agonists of the vitamin D receptor (VDR) signaling pathway (AID 743222; calls by dose curve). An outline of the steps: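 In VDR-bla cells, compound-induced beta-lactamase expression is quantified by FRET substrate fluorescence. Treatment lasts 16 h at 37C; substrate develops 2 h at room temperature.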

The target is the same in assay [17]. In words: qHTS assay to identify small molecule antagonists of the vitamin D receptor (VDR) signaling pathway (AID 743223; active = well fitted inhibition curve with a large enough effect in the signal ratio in the repeat runs, not every such curve was filed as active; the % refers to the signal ratio). The method, boiled down: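 VDR-bla cells were treated with compound plus 3 nM final 1alpha,25-dihydroxyvitamin D3 for 16 h at 37C. Beta-lactamase reporter read by B/G FRET substrate fluorescence after 2 h at room temperature. qHTS format.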

The nature of assay [18]: qHTS assay to identify small molecule antagonists of the vitamin D receptor (VDR) signaling pathway - cell viability counter screen (AID 743225). Also: nearly all actives have a fitted effect of over 50% in size. An outline of the steps:
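VDR-UAS-bla HEK 293T cells were plated and incubated 4 h at 37C, then dosed with compound plus 3 nM (final) 1-alpha,25-dihydroxyvitamin D3 for 16 h. After the 2 h beta-lactamase read, viability in the same wells was read as CellTiter-Glo luminescence after 30 min at room temperature.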

The target in assay [19] is Retinoic acid receptor RXR-alpha (Homo sapiens) (UniProt P19793). The assay can be described thus: qHTS assay to identify small molecule agonists of the RXR signaling pathway (AID 1159527; calls by dose curve; also: nearly all actives have a fitted effect of over 35% in size). The method, boiled down:
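GeneBLAzer RXR-alpha-UAS-bla HEK 293T cells in 2% charcoal-stripped FBS medium were exposed to compounds for 16 hr at 37 C in agonist mode. Beta-lactamase reporter read as 460/530 nm FRET ratio after 2 hr substrate loading.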

Values joined by “and” are separate entries in the source; they are usually repeats but may differ in a detail not shown here. Equal entries are not always repeated. Inconclusive results are not listed. Active and inactive are the calls of the source. Unless noted, calls follow the shape of the dose curve; as a rule, active = well fitted curve in the direction sought with a large enough effect in the repeat runs; inconclusive = weak or mixed curves; inactive = no such curve, though single readings can be large; an effect the other way counts as inactive or inconclusive.

Sequence of Peroxisome proliferator-activated receptor delta (Homo sapiens) (Q03181 whole entry, looked up): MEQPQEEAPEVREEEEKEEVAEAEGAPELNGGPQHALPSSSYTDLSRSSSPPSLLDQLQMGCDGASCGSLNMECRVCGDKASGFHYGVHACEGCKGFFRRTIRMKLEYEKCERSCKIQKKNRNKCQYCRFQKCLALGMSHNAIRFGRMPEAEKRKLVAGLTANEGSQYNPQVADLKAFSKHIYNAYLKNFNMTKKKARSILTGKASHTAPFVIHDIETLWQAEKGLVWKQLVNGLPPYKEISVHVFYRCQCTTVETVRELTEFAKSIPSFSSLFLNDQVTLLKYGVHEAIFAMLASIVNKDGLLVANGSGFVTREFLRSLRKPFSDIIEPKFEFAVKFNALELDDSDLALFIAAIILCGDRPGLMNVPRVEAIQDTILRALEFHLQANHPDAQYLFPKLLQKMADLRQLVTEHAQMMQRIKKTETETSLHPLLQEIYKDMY
Sequence of Bile acid receptor (Homo sapiens) (Q96RI1 whole entry, looked up): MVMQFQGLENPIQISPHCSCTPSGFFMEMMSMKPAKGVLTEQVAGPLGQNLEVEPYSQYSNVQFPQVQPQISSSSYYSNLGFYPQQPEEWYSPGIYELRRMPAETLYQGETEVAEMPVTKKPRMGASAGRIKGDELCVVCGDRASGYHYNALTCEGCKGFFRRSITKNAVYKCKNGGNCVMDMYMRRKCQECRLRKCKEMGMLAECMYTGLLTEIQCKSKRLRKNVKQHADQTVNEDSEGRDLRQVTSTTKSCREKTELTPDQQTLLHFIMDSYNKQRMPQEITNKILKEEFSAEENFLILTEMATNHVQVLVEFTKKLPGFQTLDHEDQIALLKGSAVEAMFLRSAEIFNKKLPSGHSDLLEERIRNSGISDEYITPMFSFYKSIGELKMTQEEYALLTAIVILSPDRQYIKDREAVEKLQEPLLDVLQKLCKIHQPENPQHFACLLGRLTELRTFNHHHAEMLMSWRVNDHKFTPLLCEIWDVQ
Sequence of Vitamin D3 receptor (Homo sapiens) (P11473 whole entry, looked up): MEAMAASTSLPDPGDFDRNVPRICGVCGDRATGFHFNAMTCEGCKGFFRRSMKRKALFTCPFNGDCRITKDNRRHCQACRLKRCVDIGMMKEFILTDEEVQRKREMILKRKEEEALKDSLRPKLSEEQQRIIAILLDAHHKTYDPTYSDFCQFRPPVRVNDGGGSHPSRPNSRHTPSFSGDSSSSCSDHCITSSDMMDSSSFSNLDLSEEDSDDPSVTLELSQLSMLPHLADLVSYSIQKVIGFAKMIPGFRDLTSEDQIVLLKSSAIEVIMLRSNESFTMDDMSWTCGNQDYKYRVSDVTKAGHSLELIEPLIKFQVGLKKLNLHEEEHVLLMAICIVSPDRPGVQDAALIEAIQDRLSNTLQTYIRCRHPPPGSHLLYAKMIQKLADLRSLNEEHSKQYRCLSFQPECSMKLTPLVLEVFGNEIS
Sequence of Retinoic acid receptor RXR-alpha (Homo sapiens) (P19793 whole entry, looked up): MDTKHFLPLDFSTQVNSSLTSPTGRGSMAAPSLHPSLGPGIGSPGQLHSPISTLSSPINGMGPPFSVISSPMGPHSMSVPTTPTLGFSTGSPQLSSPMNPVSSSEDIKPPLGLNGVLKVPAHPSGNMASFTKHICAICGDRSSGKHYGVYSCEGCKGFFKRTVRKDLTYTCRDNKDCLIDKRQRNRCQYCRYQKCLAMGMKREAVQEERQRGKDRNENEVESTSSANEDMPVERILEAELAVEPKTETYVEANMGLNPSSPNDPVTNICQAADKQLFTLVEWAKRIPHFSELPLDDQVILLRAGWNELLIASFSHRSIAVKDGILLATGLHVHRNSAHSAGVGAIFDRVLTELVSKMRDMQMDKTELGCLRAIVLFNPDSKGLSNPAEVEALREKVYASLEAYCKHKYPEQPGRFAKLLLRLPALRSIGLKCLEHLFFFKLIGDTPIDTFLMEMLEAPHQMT

Take `CC(C)(C)NCC(O)COc1ccccc1OCC1CCCO1` (configuration not stated): the Potency entry in [1], in assay [2], in assay [3], in assay [4], in assay [5] and in assay [6] was “inactive” in each case. Besides, the Potency result in [7], in assay [8], in assay [10], in assay [11], in [12] and in assay [13] was “inactive” throughout. The Potency entry in assay [14] and in assay [15] was “inactive” each time. Further, the call in [9] was inactive.

Take `CCC(=O)/C=C/C1C(C)=CCCC1(C)C` (configuration not stated): the Potency entry in assay [1], in assay [2], in assay [3], in [4], in assay [5] and in assay [6] was “inactive” throughout. Also, the Potency entry in assay [7], in [16], in assay [17], in assay [8], in assay [18] and in [10] was “inactive” throughout. Besides, the Potency result in [11], in assay [12], in assay [13], in assay [14] and in assay [15] was “inactive” in each case. Further, the result in [9] was inactive.

Regarding `O=c1n(CC2CO2)c(=O)n(CC2CO2)c(=O)n1CC1CO1` (configuration not stated), the Potency result in assay [1], in assay [2], in [7], in assay [16], in assay [8] and in assay [10] was “inactive” in each case. Moreover, the Potency result in [11], in assay [12], in assay [13] and in assay [14] was “inactive” in each case. Further, in [9], the call was inactive.

For the compound `Cc1cc(OCCOCC[N+](C)(C)Cc2ccccc2)ccc1C(C)(C)CC(C)(C)C`, the Potency in assay [2] is 19.4 µM (active); in [4], 54.6 µM (active); in assay [5], 17.3 µM (active) and 18.8 µM (active); in assay [7] it was 54.6 µM (active) and 29.8 µM (active); in assay [8], 17.3 µM (active) and 26.6 µM (active); in assay [10], 19.4 µM (active). Also, the Potency was 68.2 µM (active) and 29.8 µM (active) in assay [11]; 60.8 µM (active) and 29.8 µM (active) in [12]; 34.5 µM (active) and 26.8 µM (active) in assay [13]; 10.9 µM (active) and 4.77 µM (active) in assay [15]. Also, in assay [6], the Potency entry is “inactive”.

In the case of `[Cl][In]([Cl])[Cl]`, the Potency entry in [1], in [2], in assay [3], in assay [5], in [7] and in assay [16] was “inactive” each time. Further, the Potency result in [8], in [18], in [10], in assay [11], in [12] and in [13] was “inactive” in each case. Moreover, the Potency result in assay [14], in assay [19] and in [15] was “inactive” in each case. Moreover, in assay [9], the outcome was inactive.

Turning to `C=CS(=O)(=O)O`, the Potency entry in [1], in [2], in [3], in [5], in [6] and in [7] was “inactive” each time. The Potency entry in assay [16], in assay [17], in assay [8], in assay [10], in assay [11] and in [12] was “inactive” throughout. Besides, the Potency result in [13], in [14] and in [15] was “inactive” each time. The call in assay [9] was inactive.

In the case of `CCN(CC)c1ccc2c(C)cc(=O)oc2c1`, the Potency entry in assay [2], in assay [5], in assay [7], in assay [8], in assay [18] and in [10] was “inactive” throughout. In addition, the Potency entry in assay [11], in assay [12], in assay [13] and in [15] was “inactive” throughout.
